Data reported in PMC8384837, “Expanding the binding specificity for RNA recognition by a PUF domain”.
Substitutions are numbered along the chain they refer to.

Assays:
Experiment in all cases: yeast three-hybrid, YBZ-1, SC-Leu-His + 0.5 mM 3-AT, 4 days
Conditions in all cases: tags: N-Gal4 AD-HA kept; label: inside an RPR1-promoter hybrid RNA with tandem MS2 sites; ssRNA
PUM1 PUF domain R4-DYM = PUM1 PUF domain R4-DYM (Homo sapiens, UniProt Q14671 828-1176, N971D;H972Y;Q975M)
In short: (§1)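 The interaction score is the logarithmic change in variant frequency from input to selection. It uses log2, with a pseudocount of 1 for absent variants, and frequencies came from PCR-amplified, Illumina-sequenced repeat regions. The libraries were Pumilio-1 PUF domains randomized at the three base-contacting residues per repeat, co-expressed with matching RNA elements in strain YBZ-1 (LexA–MS2 coat fusion, HIS3 reporter). Plating lasted four days on SC-Leu (input) or SC-Leu-His + 0.5 mM 3-AT (selection).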

PUM1 PUF domain R3-SRN = PUM1 PUF domain R3-SRN (Homo sapiens, UniProt Q14671 828-1176, C935S;Q939N)
In short: as §1

PUM1 PUF domain R6-GLR = target: T1, PUM1 PUF domain R6-GLR (Homo sapiens, UniProt Q14671 828-1176, N1043G;Y1044L;Q1047R)
T1 sequence: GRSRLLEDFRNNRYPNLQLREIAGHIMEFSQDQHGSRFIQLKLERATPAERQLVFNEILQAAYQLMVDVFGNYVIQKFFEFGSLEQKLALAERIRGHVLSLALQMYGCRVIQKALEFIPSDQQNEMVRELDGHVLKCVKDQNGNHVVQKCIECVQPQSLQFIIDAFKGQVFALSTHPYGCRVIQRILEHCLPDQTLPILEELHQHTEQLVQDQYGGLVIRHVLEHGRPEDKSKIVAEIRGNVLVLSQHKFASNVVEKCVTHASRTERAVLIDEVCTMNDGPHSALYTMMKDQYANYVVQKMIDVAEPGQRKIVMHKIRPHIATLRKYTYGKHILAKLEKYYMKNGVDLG
In short: as §1

PUM1 PUF domain R8-VRR = PUM1 PUF domain R8-VRR (Homo sapiens, UniProt Q14671 828-1176, N1122V;Y1123R;Q1126R)
In short: as §1

PUM1 PUF domain R3-RGG = PUM1 PUF domain R3-RGG (Homo sapiens, UniProt Q14671 828-1176, C935R;R936G;Q939G)
In short: as §1

PUM1 PUF domain R3-SCK = PUM1 PUF domain R3-SCK (Homo sapiens, UniProt Q14671 828-1176, C935S;R936C;Q939K)
In short: as §1

PUM1 PUF domain R3-RAR = PUM1 PUF domain R3-RAR (Homo sapiens, UniProt Q14671 828-1176, C935R;R936A;Q939R)
In short: as §1

PUM1 PUF domain R6-RFS = target: T2, PUM1 PUF domain R6-RFS (Homo sapiens, UniProt Q14671 828-1176, N1043R;Y1044F;Q1047S)
T2 sequence: T1 sequence with G216R, L217F, R220S
In short: as §1

PUM1 PUF domain R4-DFS = PUM1 PUF domain R4-DFS (Homo sapiens, UniProt Q14671 828-1176, N971D;H972F;Q975S)
In short: as §1

PUM1 PUF domain R8-SWQ = PUM1 PUF domain R8-SWQ (Homo sapiens, UniProt Q14671 828-1176, N1122S;Y1123W)
In short: as §1

PUM1 PUF domain R5-LWS = PUM1 PUF domain R5-LWS (Homo sapiens, UniProt Q14671 828-1176, C1007L;R1008W;Q1011S)
Sequence of PUM1 PUF domain R5-LWS (Q14671 828-1176 C1007L/R1008W/Q1011S): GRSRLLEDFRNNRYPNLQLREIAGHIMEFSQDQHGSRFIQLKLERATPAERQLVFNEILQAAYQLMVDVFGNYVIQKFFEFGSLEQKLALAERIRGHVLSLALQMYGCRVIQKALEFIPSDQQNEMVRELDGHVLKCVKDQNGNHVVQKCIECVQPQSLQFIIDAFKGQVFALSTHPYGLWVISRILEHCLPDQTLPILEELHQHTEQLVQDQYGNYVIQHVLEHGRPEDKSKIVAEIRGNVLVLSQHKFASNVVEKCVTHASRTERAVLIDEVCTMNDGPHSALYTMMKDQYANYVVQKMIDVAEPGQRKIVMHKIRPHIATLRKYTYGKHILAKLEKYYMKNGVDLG
In short: as §1

PUM1 PUF domain R6-TFE = target: T3, PUM1 PUF domain R6-TFE (Homo sapiens, UniProt Q14671 828-1176, N1043T;Y1044F;Q1047E)
T3 sequence: T1 sequence with G216T, L217F, R220E
In short: as §1

PUM1 PUF domain R1-KRR = PUM1 PUF domain R1-KRR (Homo sapiens, UniProt Q14671 828-1176, S863K;Q867R)
In short: as §1

PUM1 PUF domain R1-KLV = PUM1 PUF domain R1-KLV (Homo sapiens, UniProt Q14671 828-1176, S863K;R864L;Q867V)
In short: as §1

PUM1 PUF domain R1-LWK = PUM1 PUF domain R1-LWK (Homo sapiens, UniProt Q14671 828-1176, S863L;R864W;Q867K)
In short: as §1

PUM1 PUF domain R4-FNA = PUM1 PUF domain R4-FNA (Homo sapiens, UniProt Q14671 828-1176, N971F;H972N;Q975A)
In short: as §1

PUM1 PUF domain R5-DYF = PUM1 PUF domain R5-DYF (Homo sapiens, UniProt Q14671 828-1176, C1007D;R1008Y;Q1011F)
In short: as §1

PUM1 PUF domain R5-RPM = PUM1 PUF domain R5-RPM (Homo sapiens, UniProt Q14671 828-1176, C1007R;R1008P;Q1011M)
In short: as §1

PUM1 PUF domain R5-SRR = PUM1 PUF domain R5-SRR (Homo sapiens, UniProt Q14671 828-1176, C1007S;Q1011R)
In short: as §1

PUM1 PUF domain R7-EPA = PUM1 PUF domain R7-EPA (Homo sapiens, UniProt Q14671 828-1176, S1079E;N1080P;E1083A)
In short: as §1

With “GGCUAGAACUAGUGGAUCCCCCGGCGCCCGGCGGCUCGAGCCCGGGUAAGUGUACAUAGUCUGCAUGCCGCCGGGCGCCAUGCCUGCAGGUCGACUCUAGAAAACAUG” the binding signal (PUM1 PUF domain R4-DYM) was 5.08 log2 enrichment (interaction score).
“GGCUAGAACUAGUGGAUCCCCCGGCGCCCGGCGGCUCGAGCCCGGGUAAGUGUAAGUAGUCUGCAUGCCGCCGGGCGCCAUGCCUGCAGGUCGACUCUAGAAAACAUG” was tested, and the binding signal (PUM1 PUF domain R3-SRN) was 1.88 log2 enrichment (interaction score).
For “GGCUAGAACUAGUGGAUCCCCCGGCGCCCGGCGGCUCGAGCCCGGGUAAGUGCAAAUAGUCUGCAUGCCGCCGGGCGCCAUGCCUGCAGGUCGACUCUAGAAAACAUG”, the binding signal (PUM1 PUF domain R6-GLR) was 3.46 log2 enrichment (interaction score).
With “GGCUAGAACUAGUGGAUCCCCCGGCGCCCGGCGGCUCGAGCCCGGGUAAGCGUAAAUAGUCUGCAUGCCGCCGGGCGCCAUGCCUGCAGGUCGACUCUAGAAAACAUG” the binding signal (PUM1 PUF domain R8-VRR) was 2.81 log2 enrichment (interaction score).
In the case of “GGCUAGAACUAGUGGAUCCCCCGGCGCCCGGCGGCUCGAGCCCGGGUAAGUGUAAUUAGUCUGCAUGCCGCCGGGCGCCAUGCCUGCAGGUCGACUCUAGAAAACAUG”, the binding signal (PUM1 PUF domain R3-RGG) is reported as 2.13 log2 enrichment (interaction score), the binding signal (PUM1 PUF domain R3-SCK) is reported as 3.52 log2 enrichment (interaction score) and the binding signal (PUM1 PUF domain R3-RAR) is reported as 3.75 log2 enrichment (interaction score).
For “GGCUAGAACUAGUGGAUCCCCCGGCGCCCGGCGGCUCGAGCCCGGGUAAGUGUAAAUAGUCUGCAUGCCGCCGGGCGCCAUGCCUGCAGGUCGACUCUAGAAAACAUG”, the binding signal (PUM1 PUF domain R6-RFS) was 4.37 log2 enrichment (interaction score), the binding signal (PUM1 PUF domain R8-VRR) was 1.71 log2 enrichment (interaction score) and the binding signal (PUM1 PUF domain R4-DFS) was 6.43 log2 enrichment (interaction score). The binding signal (PUM1 PUF domain R8-SWQ) was 4.66 log2 enrichment (interaction score), the binding signal (PUM1 PUF domain R4-DYM) was 4.83 log2 enrichment (interaction score) and the binding signal (PUM1 PUF domain R3-SRN) was 4.26 log2 enrichment (interaction score). For the same sequence, the binding signal (PUM1 PUF domain R5-LWS) was 2.04 log2 enrichment (interaction score).
“GGCUAGAACUAGUGGAUCCCCCGGCGCCCGGCGGCUCGAGCCCGGGUAAGUGUGAAUAGUCUGCAUGCCGCCGGGCGCCAUGCCUGCAGGUCGACUCUAGAAAACAUG” was tested, and the binding signal (PUM1 PUF domain R5-LWS) was 1.62 log2 enrichment (interaction score).
For “GGCUAGAACUAGUGGAUCCCCCGGCGCCCGGCGGCUCGAGCCCGGGUAAGUGGAAAUAGUCUGCAUGCCGCCGGGCGCCAUGCCUGCAGGUCGACUCUAGAAAACAUG”, the binding signal (PUM1 PUF domain R6-TFE) was 3.07 log2 enrichment (interaction score).
With “GGCUAGAACUAGUGGAUCCCCCGGCGCCCGGCGGCUCGAGCCCGGGUAAGUGUAAAUCGUCUGCAUGCCGCCGGGCGCCAUGCCUGCAGGUCGACUCUAGAAAACAUG” the binding signal (PUM1 PUF domain R1-KRR) was 5.65 log2 enrichment (interaction score), the binding signal (PUM1 PUF domain R1-KLV) was 3.95 log2 enrichment (interaction score) and the binding signal (PUM1 PUF domain R1-LWK) was 4.58 log2 enrichment (interaction score).
“GGCUAGAACUAGUGGAUCCCCCGGCGCCCGGCGGCUCGAGCCCGGGUAAGUGUAUAUAGUCUGCAUGCCGCCGGGCGCCAUGCCUGCAGGUCGACUCUAGAAAACAUG” was tested, and the binding signal (PUM1 PUF domain R4-DFS) was 6.8 log2 enrichment (interaction score) and the binding signal (PUM1 PUF domain R4-FNA) was 2.23 log2 enrichment (interaction score).
In the case of “GGCUAGAACUAGUGGAUCCCCCGGCGCCCGGCGGCUCGAGCCCGGGUAAGUGUUAAUAGUCUGCAUGCCGCCGGGCGCCAUGCCUGCAGGUCGACUCUAGAAAACAUG”, the binding signal (PUM1 PUF domain R5-DYF) is reported as 4.44 log2 enrichment (interaction score), the binding signal (PUM1 PUF domain R5-RPM) is reported as 2.25 log2 enrichment (interaction score) and the binding signal (PUM1 PUF domain R5-LWS) is reported as 2.93 log2 enrichment (interaction score).
For “GGCUAGAACUAGUGGAUCCCCCGGCGCCCGGCGGCUCGAGCCCGGGUAAGUGUAAAUUGUCUGCAUGCCGCCGGGCGCCAUGCCUGCAGGUCGACUCUAGAAAACAUG”, the binding signal (PUM1 PUF domain R1-KRR) was 5.9 log2 enrichment (interaction score) and the binding signal (PUM1 PUF domain R1-KLV) was 4.79 log2 enrichment (interaction score).
In the case of “GGCUAGAACUAGUGGAUCCCCCGGCGCCCGGCGGCUCGAGCCCGGGUAAGUGUCAAUAGUCUGCAUGCCGCCGGGCGCCAUGCCUGCAGGUCGACUCUAGAAAACAUG”, the binding signal (PUM1 PUF domain R5-SRR) is reported as 4.23 log2 enrichment (interaction score) and the binding signal (PUM1 PUF domain R5-LWS) is reported as 2.81 log2 enrichment (interaction score).
For “GGCUAGAACUAGUGGAUCCCCCGGCGCCCGGCGGCUCGAGCCCGGGUAAGUCUAAAUAGUCUGCAUGCCGCCGGGCGCCAUGCCUGCAGGUCGACUCUAGAAAACAUG”, the binding signal (PUM1 PUF domain R7-EPA) was 4.81 log2 enrichment (interaction score).
In the case of “GGCUAGAACUAGUGGAUCCCCCGGCGCCCGGCGGCUCGAGCCCGGGUAAGUGUAAAUGGUCUGCAUGCCGCCGGGCGCCAUGCCUGCAGGUCGACUCUAGAAAACAUG”, the binding signal (PUM1 PUF domain R1-KLV) is reported as 3.18 log2 enrichment (interaction score).
